Source: PubChem BioAssay (National Center for Advancing Translational Sciences (NCATS))
HepG2 viability – counter-screen for TGF-b inhibitors: cytotoxicity in HepG2 cells | Potency, µM (top dose mostly 46.1 µM), for inactives: at the highest dose activity change, negative = cytotoxicity, actives largely listed as cytotoxic | HepG2 CAGA-GFP viability, ATP luminescence, 18 h | actives 0.76% (n = 410,000); further: potency means the concentration at half of the fitted maximal effect
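CellTiter-Glo luminescence gave cytotoxicity after 18 hours at 37 degrees C. The cells were HepG2 CAGA-GFP in 1% FBS DMEM, stimulated with 500 pg/mL TGF-beta after compound addition. %Activity was normalised to no-cell wells (complete cell-killing) and DMSO (no toxicity), and curves were fitted and classified.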
TDP1 cell noCPT – qHTS for Inhibitors of human tyrosyl-DNA phosphodiesterase 1 (TDP1): qHTS in cells in absence of CPT. DT40 Tdp1-/- hTDP1 cells, no CPT, ATP luminescence, 48 h. Potency, µM (doses to about 46.2 µM), inactives show at the top dose activity change, negative = growth inhibition, most hits filed as inhibitors. actives 15% (n = 420,000); further: potency means the concentration at half of the fitted maximal effect; on the % scale 0 is the no-effect control and ±100 the full control effect; nearly all actives have a fitted effect of over 55% in size
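Cells were dispensed at 400 per well, compounds added by pin tool, plates incubated ≥48 hr at 37 °C, then CellTiter-Glo added for 30 min at room temperature before luminescence reading. Line: DT40 Tdp1-/- complemented with hTDP1; camptothecin omitted.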
DT40 TDP1 CPT – DT40-hTDP1 cell growth loss with CPT | chicken DT40 Tdp1-/-;hTDP1 cells + 20 nM CPT, ATP luminescence, 48 h | Potency, µM (top dose mostly 46.2 µM), without a hit: at the top dose activity change, negative = growth inhibition, most hits filed as inhibitors | actives 12% (n = 420,000); further: potency means the concentration at half of the fitted maximal effect; on the % scale 0 is the no-effect control and ±100 the full control effect; nearly all actives have a fitted effect of over 55% in size
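Chicken DT40 Tdp1-/- cells stably complemented with human TDP1 were seeded at 400 cells/well in medium containing 20 nM camptothecin, exposed to pin-transferred compounds, and grown at 37 °C for at least 48 hr. Viability was read as ATP luminescence.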
TGFb SMAD3 inh – blocks TGF-b signaling; HepG2 CAGA-GFP TGF-b/SMAD3 reporter, GFP fluorescence, 18 h; TGF-beta stimulated, 500 pg/mL final; actives 1.2% (n = 410,000); Potency, µM (titrated, usually from 46.1 µM), for the others: at the top dose activity, negative = inhibition, hits mostly inhibitors; further: potency means the concentration at half of the fitted maximal effect; on the % scale 0 is the no-effect control and ±100 the full control effect; nearly all actives have a fitted effect of over 65% in size
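Read-out: total well GFP (ex488/em500-530) summed from mean per-cell fluorescence. Cells: HEPG2 CAGA-GFP, 1% FBS DMEM, 18 h at 37 degrees C with 500 pg/mL final TGF-beta. Unstimulated wells served as the full-inhibition control; stimulated DMSO wells = 0%.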
TDP1 inh – blocks human tyrosyl-DNA phosphodiesterase 1. recombinant TDP1, AlphaScreen DNA substrate cleavage. Potency, µM (series often up to 130 µM), without a hit: at the highest dose activity change, negative = inhibition, actives largely listed as inhibitors. actives 0.28% (n = 350,000). AID 485290; further: potency means the concentration at half of the fitted maximal effect; on the % scale 0 is the no-effect control and ±100 the full control effect; nearly all actives have a fitted effect of over 40% in size
Target sequence (Q9NUW8 whole entry, looked up): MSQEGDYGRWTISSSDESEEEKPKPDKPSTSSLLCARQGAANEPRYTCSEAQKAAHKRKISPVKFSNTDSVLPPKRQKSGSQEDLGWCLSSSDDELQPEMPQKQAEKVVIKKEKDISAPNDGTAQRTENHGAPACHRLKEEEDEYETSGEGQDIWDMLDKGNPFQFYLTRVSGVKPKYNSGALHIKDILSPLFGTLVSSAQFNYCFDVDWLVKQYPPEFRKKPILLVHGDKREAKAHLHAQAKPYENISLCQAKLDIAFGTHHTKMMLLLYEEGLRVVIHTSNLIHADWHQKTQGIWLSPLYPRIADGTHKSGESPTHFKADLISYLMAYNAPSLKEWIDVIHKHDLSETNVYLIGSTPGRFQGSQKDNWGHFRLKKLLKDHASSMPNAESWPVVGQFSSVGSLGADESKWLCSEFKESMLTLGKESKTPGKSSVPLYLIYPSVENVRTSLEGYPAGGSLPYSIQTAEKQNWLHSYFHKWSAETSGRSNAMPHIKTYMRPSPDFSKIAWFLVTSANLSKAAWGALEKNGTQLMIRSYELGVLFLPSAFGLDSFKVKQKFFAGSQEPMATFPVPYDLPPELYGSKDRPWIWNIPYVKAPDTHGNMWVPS
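Here, a 5' biotin and 3' phosphotyrosine-FITC DNA oligonucleotide reports Tdp1 activity: intact substrate bridges AlphaScreen beads, while cleavage leaves a 3' phosphate and drops signal. All incubations at room temperature.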
IL-1B inflam inh – inhibitors of inflammasome signaling (IL-1 beta secretion); THP-1 LPS/ATP IL-1B secretion, AlphaLISA, 16 h; active compounds read low; activity change, % at 57.5 µM; actives 4.7% (n = 360,000); in the data active means activity change below about -50%; inconclusive means mostly about -30% to -49%; further: on the % scale 0 is the no-effect control and ±100 the full control effect
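THP-1 cells pretreated 1 hr with compounds (up to 57.5 uM final), then stimulated with LPS (250 ng/mL final) plus ATP (1.25 mM final); secreted IL-1B measured by AlphaLISA after 16 hr, decreased signal indicating inhibition.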
The depositor's hits bear a star; ? = inconclusive; . = no result given; [ ] = remark or other dose. Hits are enriched below; roughly 18% of the tested compounds scored in any of these assays. Unless noted, the call rests on the fitted dose curve; in most records, active means well fitted curve in the direction sought with a large enough effect; inconclusive means small, poorly fitted or top-dose-only effect, or another doubt; inactive means no such curve, though single readings can be large; an effect the other way counts as inactive or inconclusive.

SMILES	HepG2 viability	TDP1 cell noCPT	DT40 TDP1 CPT	TGFb SMAD3 inh	TDP1 inh	IL-1B inflam inh
Cc1ccc2nc(-c3ccccc3)c(Cc3ccccc3C(F)(F)F)n2c1	-82.9%	?	16.4µM*	?	.	-13.0
COc1ccc(N=Cc2c(OC)ccc3ccccc23)cc1	-31.6%	-30.4%	3.3%	0.0%	.	6.9
COc1ccc(NC(=O)CN2C(=O)CC(c3ccco3)Sc3ccccc32)cc1OC (stereo not given)	-13.0%	.	.	13.9%	1.0%	.
COC(=O)c1ccccc1NC(=O)Cn1c(=O)n(Cc2ccc(C(=O)NCc3ccc4c(c3)OCO4)cc2)c(=O)c2ccccc21	-7.2%	-18.9%	-19.8%	2.4%	2.7%	.
CC(=O)Nc1ccc(N/C=C/C(=O)c2ccc(Cl)cc2)cc1	4.7%	7.1%	4.7%	5.5%	31.6µM*	-5.6
CN(C)c1ccc(C=O)cc1Cl	2.5%	-10.4%	2.1%	-2.9%	.	.
CCN(CC)CCCNC(=O)CSc1nc2nc(C)c(Cc3c(F)cccc3Cl)c(C)n2n1	-23.1%	6.51µM*	?	2.3%	2.9%	.
O=C(Cc1ccc(OCc2ccccn2)cc1)NO	-26.6%	?	?	-9.8%	.	.
CC(=O)Oc1ccc(N(C(C)=O)S(=O)(=O)c2ccc(Cl)cc2)c2ccccc12	-16.6%	?	29.1µM*	-29.9%	.	57.1
CCC1CN2CCc3cc(OC)c(OC)cc3C2CC1CC1c2cc(OC)c(OC)cc2CCN1C(=O)C(Cc1c[nH]c2ccccc12)NC(=O)OC(C)(C)C (stereo not given)	2.8%	5.8µM*	6.51µM*	-5.6%	.	-29.6
Cc1ccc(-c2cc3ncc(C(=O)c4cc(Cl)c(C)cc4O)cn3n2)cc1	-0.7%	-23.9%	-10.6%	-0.7%	5.8%	.
COCc1cccc(C(=O)NC(c2ccccc2)c2ccccc2)c1	-9.3%	-9.5%	-5.9%	?	4.3%[0.0935 µM]	-14.9
CCCN(CCC)C(=O)Cn1c(=O)n(-c2ccc(C)c(C)c2)c(=O)c2c3c(sc21)CCCCC3	5.4%	-4.8%	-14.0%	-8.3%	5.5%	.
COc1ccc(C2CCCN2C(=S)Nc2ccc(C)cc2C)cc1OC (stereo not given)	-0.3%	25.9µM*	-23.5%	-11.9%	8.1%	-15.1
O=C(N/N=C/c1ccco1)c1ccc(OCc2ccccc2)cc1	-35.4%	-25.6%	-28.0%	-6.3%	5.1%	-7.3
CCc1ccccc1NC(=O)CSc1nc2n[nH]c(C)c2c(=N)n1-c1cccc(OC)c1	-33.9%	23.1µM*	16.4µM*	-0.6%	0.0%	-5.8
Cc1cccc(-n2cnc3cc(C(=O)NC4CCCCCC4)ccc32)c1	-27.2%	4.61µM*	3.26µM*	?	10.4%	.
Cc1ccc2c(c1)Oc1ccc([N+](=O)[O-])cc1C(=O)N2	1.4%	26.5%	16.9%	12.6%	2.5%	13.2
O=C(O)c1ccc(N/N=C/C=C/c2ccc([N+](=O)[O-])o2)cc1	-1.5%	23.1µM*	8.2µM*	26.6%	-14.3%	-15.1
CCn1c(COc2ccc(=O)n(-c3ccccc3)n2)nnc1SCc1ccccc1C	1.4%	?	16.4µM*	-4.6%	6.3%	-8.4
O=C(N/N=C/c1ccc([N+](=O)[O-])o1)C1CC1	-88.6%	23.1µM*	7.31µM*	?	.	13.2
O=[N+]([O-])c1cccc(COc2ccccc2CN2CCOCC2)c1	-17.1%	?	?	-18.9%	.	-11.6
Cc1ccccc1Nc1ncc(C#N)c(N)n1	31.1%	-2.8%	4.4%	11.2%	1.4%	-1.2
COc1ccccc1NC(=O)CN1C(=O)C(C)(C)c2ccccc21	4.4%	-26.9%	-13.2%	-18.2%	7.7%	.
CCNC(=S)Nc1ccc2c(c1)oc1ccccc12	-20.1%	?	1.7%	-6.4%	.	-13.8
SMILES	HepG2 viability	TDP1 cell noCPT	DT40 TDP1 CPT	TGFb SMAD3 inh	TDP1 inh	IL-1B inflam inh
CC(=O)N/C(=N\OCc1ccccc1Cl)c1nonc1NC(C)=O	-2.2%	0.4%	5.8%	-1.0%	1.2%	22.9
OCCOCCn1c(C2CCCN2c2nc(-c3ccc(F)cc3)cs2)nc2cc(Cl)c(Cl)cc21 (stereo not given)	3.4%	20.6µM*	?	-45.9%	.	-54.0*
CC(C)N(C(=O)CSc1n[nH]c(=O)n1CCc1ccccc1)C(C)C	0.3%	?	0.0%	2.0%	-8.8%[0.0935 µM]	17.6
COc1ccc2c(n1)Sc1nc3ccccc3nc1N2	-5.6%	?	?	42.0%	2.9%	16.0
COc1ccc(N=Cc2sc(O)c3ccccc23)cc1	-28.8%	?	?	87.1%	8.3%	-83.4*
Clc1ccc(-c2cc3ncc4c(n3n2)-c2ccccc2OC4)cc1	-14.9%	-21.2%	2.9%	?	0.6%	.
COc1ccc(-c2n[nH]c(=S)n2-c2ccc(Br)cc2)cc1OC	-7.5%	2.2%	7.2%	5.7%	4.2%	15.1
Cc1cccc(-n2[nH]c3c4c(ccc3c2=O)C(=O)c2ccccc2C4=O)c1	-3.4%	?	20.6µM*	6.4%	5.3%	-26.6
O=C(COc1ccccc1-c1ccccc1)NCc1cccc(Cl)c1	-23.7%	?	20.6µM*	?	-5.5%	23.3
Cc1cn(CC(=O)NCCc2ccccn2)c(=O)[nH]c1=O	6.2%	-1.9%	-11.7%	-4.7%	.	16.9
Clc1cccc[n+]1CCc1ccccc1	-2.0%	7.0%	-28.0%	-20.4%	.	.
CCN1CCN(Cc2ccc(NC(=O)c3cc(NC(=O)N4CCNC4=O)cc(OC)c3)cc2C(F)(F)F)CC1	-74.1%	20.6µM*	16.4µM*	?	7.1%	50.1
O=C(COc1ccc(Cl)cc1)Nc1ccc(CN2CCOCC2)cc1	-9.2%	?	-24.1%	-5.1%	0.1%[56.1 µM]	-5.5
CCOc1ccc(OCc2ccc(C(=O)NCc3ccncc3)o2)cc1	-5.6%	-29.7%	16.4µM*	5.2%	6.8%	?
CC(=O)Oc1ccc(N2C(=O)C3C(C2=O)C2(C)C=CC3(C)O2)cc1 (stereo not given)	.	.	.	.	8.6%	.
